# Records with an inconclusive call do not appear. Where a call stands in place of a potency, no number is given. Activity calls are given as the source filed them. Unless noted, calls follow the shape of the dose curve; as a rule, active = well fitted curve in the direction sought with a large enough effect; inconclusive = small, poorly fitted or top-dose-only effect, or another doubt; inactive = no such curve, though single readings can be large; an effect the other way counts as inactive or inconclusive.
# How the values were obtained:
# [1] = biological target: Mitogen-activated protein kinase 10 (Mus musculus) (UniProt Q61831); test: JNK3 AlphaScreen Assay (AID 530; active = well fitted curve in either direction with a large enough effect, not every such curve was filed as active;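 also: kinase came from lysate of stimulated human HepG2 cells; signal reports phosphorylation of biotinylated GST-cJun 1-79 at Ser73 with 10 µM ATP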)
# Method in brief: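 Pre-activated (IL-1β/TNFα) JNK3 in HepG2 lysates phosphorylates biotin-GST-cJun(1-79), 10 uM ATP; anti-phospho-cJun(Ser73) AlphaScreen read at room temperature, pH 7.6 Tris buffer. Compounds pre-incubated 15 min as titrations.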
# [2] = biological target: 3',5'-cyclic-AMP phosphodiesterase 4B (Homo sapiens) (UniProt Q07343); test: qHTS Assay for Inhibitors of PDE-IV (AID 607; active = well fitted activation curve with a large enough effect in the main read-out, with a control signal flat, not every such curve was filed as active)
# Method in brief: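 Live HEK293 cells with a modified cyclic nucleotide-gated (CNG) channel report intracellular cAMP via membrane-potential dye fluorescence (ex 535/em 590 nm). Endogenous PDE-IV was targeted. Compounds were tested at up to 22.9 uM final; RO 20-1724 100 uM served as control.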
# [3] = biological target: Ubiquitin carboxyl-terminal hydrolase 1 (Homo sapiens) (UniProt O94782); test: Inhibitors of USP1/UAF1: Pilot qHTS (AID 504865);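 also: rhodamine fluorescence freed from ubiquitin-rhodamine substrate followed over time; top concentration of the series differs between compounds; nearly all actives have a fitted effect of over 35% in size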
# Method in brief: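 USP1/UAF1 complex at 1 nM preincubated 15 min at room temperature with compound, then Ub-Rho substrate added at 150 nM final. Fluorescence (480/540 nm) read kinetically in 50 mM HEPES pH 7.8, 0.5 mM EDTA, 1 mM TCEP, 0.1 mg/ml BSA, 0.01% Tween-20.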
# [4] = biological target: DNA dC->dU-editing enzyme APOBEC-3G (Homo sapiens) (UniProt Q9HC16); test: qHTS for inhibitors of Vif-A3G interactions: Validation (AID 588379)
# Method in brief: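 HeLa cells stably expressing Vif and A3G-eYFP, 700 cells/well, incubated overnight at 37 deg C, then exposed to compound overnight at 37 deg C. Inhibition of Vif-mediated degradation read as increased yellow fluorescence (Ex 488/Em 500-530) by laser-scanning cytometry.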
# [5] = tested on: Zika virus NS2B-NS3 protease; test: Primary screen GU AMC qHTS for Zika virus inhibitors (AID 1347154); also: nearly all actives have a fitted effect of over 70% in size
# Method in brief: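 Unlinked Zika NS2B hydrophilic domain–NS3 protease complex at 25 nM in 10 mM Tris-HCl pH 8.0, 0.01% Tween 20, with an AMC peptide substrate. Fluorescence change (340/450 nm) over 15 min at room temperature, normalized to controls, fitted to 4-parameter Hill.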
# [6] = Primary qHTS for small molecule stabilizers of the endoplasmic reticulum resident proteome: Secreted ER Calcium Modulated Protein (SERCaMP) assay (AID 1508630)
# Method in brief: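 GLuc-SERCaMP-expressing SH-SY5Y cells, pretreated 16 h with compound, are challenged with thapsigargin to empty ER calcium stores; after 4 h, coelenterazine is added directly to the medium and luminescence is imaged.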
# [7] = biological target: Cytochrome P450 1A2 (Homo sapiens) (UniProt P05177); test: p450-cyp1a2 (AID 410; calls by dose curve)
# Method in brief: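 20nM CYP1A2 with 100uM Luciferin-ME (at Km) in 100mM KPO4; compound preincubated 10 min, NADPH regeneration added, 60 min at room temperature. Luciferin quantified by luminescence after detection reagent; normalized to 57 uM furafylline.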
# [8] = biological target: Glucocorticoid receptor (Homo sapiens) (UniProt P04150); test: GR-GFP Redistribution (AID 450;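 active = compounds whose dose series gives a full or clear partial fitted curve of increased nuclear translocation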; also: potency is read from the fitted curve at half-maximal effect); details: U2OS GR-GFP nuclear translocation, laser cytometry, 2 h
# [9] = biological target: Glucocorticoid receptor (Homo sapiens) (UniProt P04150); test: GR-EFC Redistribution (AID 451; calls by dose curve; also: potency is read from the fitted curve at half-maximal effect); details: CHO-K1 GR-EFC translocation, beta-gal luminescence, 2 h
# Method in brief: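 CHO-K1 cells expressing nuclear EA and GR-ED fragments of b-gal; compounds titrated up to 46 uM final, 2 h at 37 C. GR nuclear translocation read as complemented b-gal luminescence after 1 h RT detection.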
# [10] = qHTS Assay for Lipid Storage Modulators (AID 1519; calls by dose curve); details: Drosophila S3 cells, BODIPY lipid droplet/cell ratio, laser cytometry, cells loaded with oleic acid; for activity change, negative = inhibition: at 57.5 µM (top of the series)
# Method in brief: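 Cells seeded at 5,000 per well were treated with compounds over a concentration series and loaded with oleic acid (400 uM, as added). Lipid droplet fluorescence (488 nm excitation, 500-530 nm channel) was read by laser-scanning cytometry and normalized to 20 uM Triacsin C.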
# [11] = NCATS anti-infectives library activity on HEK293 viability as a counter-qHTS vs the C. elegans viability qHTS (AID 1745854);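 also: HEK293 cells exposed to compounds for 24 hr before the viability read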
# Method in brief: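 HEK293 cells (1,500/well) exposed 24 hr at 37C to 1:5 titrations, up to 41.7 uM final; counter-screen to a C. elegans viability qHTS. Viability by CellTiter-Glo luminescence after 10 min at room temperature; digitonin as control.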
# [12] = biological target: Tyrosyl-DNA phosphodiesterase 1 (Homo sapiens) (UniProt Q9NUW8); test: Confirmation Assay for Inhibitors of Tyrosyl-DNA Phosphodiesterase (TDP1) (AID 489007); details: recombinant human TDP1 enzymatic activity, dose-response; also: potency is read from the fitted curve at half-maximal effect; nearly all actives have a fitted effect of over 40% in size
# Method in brief: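 Recombinant human Tdp1 (1 nM final), expressed in E. coli, preincubated 15 min with compound. Then 15 nM 5'-biotin/3'-phosphotyrosine-FITC DNA substrate added for 5 min at room temperature. AlphaScreen beads (10 ug/ml) added for 10 min; cleavage gives signal loss.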
# [13] = qHTS for Inhibitors of the vitamin D receptor (VDR): Hit Validation using a Texas Red Assay (AID 602201); details: VDR coregulator binding, Texas Red fluorescence polarization; agonist-bound VDR ligand-binding domain; also: potency is read from the fitted curve at half-maximal effect
# Method in brief: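 Fluorescence polarization with 1.5 uM VDR-LBD, LG19078 and 7 nM Texas Red (final). After 2 hours at ambient temperature, read at Ex 595 nm/Em 615 nm.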
# [14] = biological target: Cytochrome P450 3A4 (Homo sapiens) (UniProt P08684); test: qHTS Assay for Activators of Cytochrome P450 3A4 (AID 885); also: nearly all actives have a fitted effect of over 65% in size
# Method in brief: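 Quantitative HTS format: compounds preincubated with 20nM human CYP3A4 and Luciferin-PPXE substrate at KM, reaction started by NADPH regeneration, stopped after 60 min, luciferase luminescence read 20 min later.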
# [15] = AP1 Signaling Pathway (AID 357; active = well fitted curve in either direction with a large enough effect, not every such curve was filed as active;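 also: ME-180 reporter cells stimulated with EGF at its EC50 level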); details: ME-180 AP-1-bla reporter, EGF-induced, beta-lactamase ratio, 5 h; at 38 µM (top of the series)
# Method in brief: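 Modulation of EGF-driven AP-1 transcription was assessed with a beta-lactamase reporter in ME-180 cells. Compound and EC50 EGF were co-incubated 5 hours at 37 °C before 2.5-hour CCF4 loading at room temperature and dual-emission reading.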
# [16] = NFAT Signaling Pathway (AID 444; active = well fitted curve in either direction with a large enough effect, not every such curve was filed as active;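 also: carbachol stimulus at about its EC50 of 1 µM final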); details: Jurkat NFAT-bla M1, carbachol, beta-lactamase ratio, 5 h; at 38 µM (top of the series)
# Method in brief: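 Jurkat cells with NFAT-driven β-lactamase reporter and co-expressed M1 receptor, stimulated with carbachol (final 1 uM, ~EC50), compound titration, 5 h at 37 °C. CCF4 loaded 1 h at RT; 460/530 nm ratio gave %activity and AC50.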
# [17] = Stat Signaling Pathway (AID 446; active = well fitted curve in either direction with a large enough effect, not every such curve was filed as active;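 also: ME-180 cervical cancer cells given 40 pM IL-6 alongside compound; SIE-controlled beta-lactamase reporter measured as 460/530 nm FRET emission ratio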); details: ME-180 (cervical carcinoma) SIE beta-lactamase reporter, IL-6 stimulated, 5 h; at 38 µM (top of the series)
# Method in brief: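 IL-6/STAT signaling read in ME-180 cells via an SIE beta-lactamase reporter. Stimulus was 40 pM IL-6 (its AC50) for 5 hrs, so both activation and inhibition register.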
# [18] = biological target: Guanine nucleotide-binding protein G(i) subunit alpha-1 (Homo sapiens) (UniProt P63096); test: qHTS Assay for Inhibitors of RGS12 GoLoco Motif Activity (Green Fluorophore) (AID 879);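 also: negative values mean loss of peptide binding seen as reduced polarization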
# Method in brief: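 Fluorescence polarization assay: 50 nM Gαi1 with 10 nM FITC-labeled RGS12 GoLoco peptide in 10 mM Tris pH 7.5, 150 mM NaCl, 0.1 mM GDP, 0.05% NP40, 10 min at room temperature with compound.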
# [19] = biological target: Cytochrome P450 2C9 (Homo sapiens) (UniProt P11712); test: qHTS Assay for Inhibitors and Substrates of Cytochrome P450 2C9 (AID 883); also: nearly all actives have a fitted effect of over 60% in size
# Method in brief: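 10nM CYP2C9 + 100uM Luciferin-H (=KM), 25mM KPO4; cpd 10 min 37C; NADPH regen, 60 min 37C; stop/detect with P450 Glo-Buffer 20 min; luminescence. Norm. to 57uM sulphaphenazole as full inhibition.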
# [20] = biological target: Pyruvate kinase (Leishmania mexicana) (UniProt Q27686); test: qHTS Validation Assay for Inhibitors of Leishmania Mexicana Pyruvate Kinase (AID 945)
# Method in brief: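 Pyruvate kinase activity of E451W LmPYK (0.2 nM) was followed as ATP output after 1 h at room temperature with 0.5 mM PEP and 0.1 mM ADP, detected by PKLight luminescence.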
# [21] = biological target: Pyruvate kinase PKM (Homo sapiens) (UniProt P14618); test: qHTS Assay for Activators of Human Muscle Pyruvate Kinase (AID 954; active = well fitted curve in the direction sought with a large enough effect, not every such curve was filed as active)
# Method in brief: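 Enzyme was run at intermediate activity so both inhibitors and activators could be detected. ATP formed from ADP and PEP by 0.1 nM human PKM2 during a 1 h room-temperature incubation was quantified by coupled luciferase luminescence.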
# [22] = biological target: Alpha-galactosidase A (Homo sapiens) (UniProt P06280); test: Counterscreen for Glucocerebrosidase Inhibitors: qHTS Assay for Human alpha-Galactosidase at pH 4.5 (AID 992)
# Method in brief: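 Read-out is 4-methylumbelliferone fluorescence (365 nm excitation, 440 nm emission) after a pH 10 NaOH/glycine stop. Reactions held 2 nM enzyme and 80 uM substrate at pH 4.5 for 20 min at room temperature.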
# [23] = biological target: alpha-glucosidase (Oryza sativa, rice) (UniProt Q653V4); test: Counterscreen for Glucocerebrosidase Inhibitors: qHTS Assay for Rice alpha-Glucosidase at pH 5.0 (AID 997)
# Method in brief: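 Rice alpha-glucosidase (4 nM final) with 400 uM 4-methylumbelliferyl-alpha-D-glucopyranoside in citrate buffer pH 5.0, 20 min at room temperature, stopped at pH 10; fluorescence 365/440 nm, compounds 0.7 nM–77 uM, AC50 from Hill fits.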
# [24] = biological target: Cytochrome P450 3A4 (Homo sapiens) (UniProt P08684); test: qHTS Assay for Inhibitors and Substrates of Cytochrome P450 3A4 (AID 884); also: nearly all actives have a fitted effect of over 50% in size
# Method in brief: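 20 nM human CYP3A4 with 25 uM Luciferin-PPXE (at KM) in 200 mM KPO4, preincubated 10 min with compound; NADPH regeneration started a 60 min RT reaction. Luciferin detected by luminescence, normalized to 57 uM ketoconazole as full inhibition.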
# [25] = measured here: cell count channel max response
# [26] = measured here: lipid channel max response
# Chain of Ubiquitin carboxyl-terminal hydrolase 1 (Homo sapiens) (O94782 whole entry, looked up): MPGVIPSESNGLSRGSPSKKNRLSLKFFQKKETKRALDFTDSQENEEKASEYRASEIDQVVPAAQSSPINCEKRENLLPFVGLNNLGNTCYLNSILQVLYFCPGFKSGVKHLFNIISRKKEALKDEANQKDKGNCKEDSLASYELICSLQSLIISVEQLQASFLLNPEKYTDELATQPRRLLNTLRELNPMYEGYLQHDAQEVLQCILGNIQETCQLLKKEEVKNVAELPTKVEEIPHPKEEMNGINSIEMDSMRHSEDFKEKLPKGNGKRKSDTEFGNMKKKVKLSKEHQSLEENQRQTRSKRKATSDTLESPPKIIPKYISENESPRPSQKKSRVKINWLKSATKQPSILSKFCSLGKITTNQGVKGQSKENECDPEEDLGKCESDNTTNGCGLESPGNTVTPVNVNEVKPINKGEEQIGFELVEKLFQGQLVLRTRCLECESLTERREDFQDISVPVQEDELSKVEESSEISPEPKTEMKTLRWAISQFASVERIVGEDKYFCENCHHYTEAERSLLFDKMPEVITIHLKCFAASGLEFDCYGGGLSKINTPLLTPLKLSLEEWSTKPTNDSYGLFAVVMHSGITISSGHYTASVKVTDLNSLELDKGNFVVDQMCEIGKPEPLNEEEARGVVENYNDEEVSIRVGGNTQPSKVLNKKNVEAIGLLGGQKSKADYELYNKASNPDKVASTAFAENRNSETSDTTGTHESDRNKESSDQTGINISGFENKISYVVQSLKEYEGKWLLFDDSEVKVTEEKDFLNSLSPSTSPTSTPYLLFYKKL
# Chain of Cytochrome P450 3A4 (Homo sapiens) (P08684 whole entry, looked up): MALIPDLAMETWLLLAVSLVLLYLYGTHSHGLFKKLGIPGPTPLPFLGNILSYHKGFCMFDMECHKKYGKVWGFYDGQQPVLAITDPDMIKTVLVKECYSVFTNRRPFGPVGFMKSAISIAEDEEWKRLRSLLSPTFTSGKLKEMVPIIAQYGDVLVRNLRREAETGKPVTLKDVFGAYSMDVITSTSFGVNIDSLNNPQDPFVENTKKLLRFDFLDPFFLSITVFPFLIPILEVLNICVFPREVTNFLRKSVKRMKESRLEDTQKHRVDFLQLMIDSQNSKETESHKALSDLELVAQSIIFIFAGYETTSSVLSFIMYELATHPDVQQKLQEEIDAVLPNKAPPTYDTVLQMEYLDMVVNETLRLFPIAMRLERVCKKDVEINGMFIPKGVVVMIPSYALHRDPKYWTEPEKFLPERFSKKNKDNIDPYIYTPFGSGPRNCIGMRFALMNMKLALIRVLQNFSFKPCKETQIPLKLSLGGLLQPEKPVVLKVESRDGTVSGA
# Chain of Cytochrome P450 1A2 (Homo sapiens) (P05177 whole entry, looked up): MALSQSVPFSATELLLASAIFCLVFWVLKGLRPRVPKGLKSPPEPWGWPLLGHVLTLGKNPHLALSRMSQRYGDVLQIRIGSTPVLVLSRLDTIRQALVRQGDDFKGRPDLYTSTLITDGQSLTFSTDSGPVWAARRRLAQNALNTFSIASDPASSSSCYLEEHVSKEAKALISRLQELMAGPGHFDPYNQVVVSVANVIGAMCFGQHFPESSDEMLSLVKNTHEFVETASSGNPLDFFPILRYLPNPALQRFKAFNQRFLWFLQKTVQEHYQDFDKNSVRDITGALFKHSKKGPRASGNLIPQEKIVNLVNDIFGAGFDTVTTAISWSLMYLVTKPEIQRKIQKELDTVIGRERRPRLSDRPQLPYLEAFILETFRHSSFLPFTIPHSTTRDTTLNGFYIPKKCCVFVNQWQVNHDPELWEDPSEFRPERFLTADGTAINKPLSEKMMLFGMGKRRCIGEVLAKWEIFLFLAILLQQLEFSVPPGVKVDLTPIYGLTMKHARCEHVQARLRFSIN
# Chain of DNA dC->dU-editing enzyme APOBEC-3G (Homo sapiens) (Q9HC16 whole entry, looked up): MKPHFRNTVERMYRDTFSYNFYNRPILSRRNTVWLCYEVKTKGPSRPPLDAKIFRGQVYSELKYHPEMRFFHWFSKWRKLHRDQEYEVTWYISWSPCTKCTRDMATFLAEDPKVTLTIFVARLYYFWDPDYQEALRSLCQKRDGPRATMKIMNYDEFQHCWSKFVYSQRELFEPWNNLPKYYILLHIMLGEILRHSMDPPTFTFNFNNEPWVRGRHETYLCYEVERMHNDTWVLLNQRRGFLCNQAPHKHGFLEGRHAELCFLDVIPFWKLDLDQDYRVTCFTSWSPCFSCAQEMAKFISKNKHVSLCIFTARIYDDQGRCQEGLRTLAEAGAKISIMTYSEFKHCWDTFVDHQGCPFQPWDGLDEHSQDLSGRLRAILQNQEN
# Chain of 3',5'-cyclic-AMP phosphodiesterase 4B (Homo sapiens) (Q07343 whole entry, looked up): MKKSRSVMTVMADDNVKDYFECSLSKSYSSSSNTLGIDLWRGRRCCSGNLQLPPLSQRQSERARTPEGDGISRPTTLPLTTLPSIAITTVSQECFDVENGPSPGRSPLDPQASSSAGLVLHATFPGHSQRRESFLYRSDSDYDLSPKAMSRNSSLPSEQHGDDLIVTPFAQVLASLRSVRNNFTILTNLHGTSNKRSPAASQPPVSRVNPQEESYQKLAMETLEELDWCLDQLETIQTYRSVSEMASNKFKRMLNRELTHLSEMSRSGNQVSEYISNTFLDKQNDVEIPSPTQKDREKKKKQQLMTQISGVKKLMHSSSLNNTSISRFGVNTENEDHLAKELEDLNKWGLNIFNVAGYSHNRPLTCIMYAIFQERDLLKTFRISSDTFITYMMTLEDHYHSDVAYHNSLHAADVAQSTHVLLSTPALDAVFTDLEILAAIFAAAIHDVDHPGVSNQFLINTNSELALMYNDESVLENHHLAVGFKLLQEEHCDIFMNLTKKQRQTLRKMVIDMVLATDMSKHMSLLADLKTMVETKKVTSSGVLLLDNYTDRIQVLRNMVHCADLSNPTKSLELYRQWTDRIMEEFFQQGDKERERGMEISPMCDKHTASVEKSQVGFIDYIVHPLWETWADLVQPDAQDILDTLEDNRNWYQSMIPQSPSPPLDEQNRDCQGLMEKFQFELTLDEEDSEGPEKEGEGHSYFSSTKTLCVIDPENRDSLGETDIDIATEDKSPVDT
# Chain of Glucocorticoid receptor (Homo sapiens) (P04150 whole entry, looked up, the tested form may be a part): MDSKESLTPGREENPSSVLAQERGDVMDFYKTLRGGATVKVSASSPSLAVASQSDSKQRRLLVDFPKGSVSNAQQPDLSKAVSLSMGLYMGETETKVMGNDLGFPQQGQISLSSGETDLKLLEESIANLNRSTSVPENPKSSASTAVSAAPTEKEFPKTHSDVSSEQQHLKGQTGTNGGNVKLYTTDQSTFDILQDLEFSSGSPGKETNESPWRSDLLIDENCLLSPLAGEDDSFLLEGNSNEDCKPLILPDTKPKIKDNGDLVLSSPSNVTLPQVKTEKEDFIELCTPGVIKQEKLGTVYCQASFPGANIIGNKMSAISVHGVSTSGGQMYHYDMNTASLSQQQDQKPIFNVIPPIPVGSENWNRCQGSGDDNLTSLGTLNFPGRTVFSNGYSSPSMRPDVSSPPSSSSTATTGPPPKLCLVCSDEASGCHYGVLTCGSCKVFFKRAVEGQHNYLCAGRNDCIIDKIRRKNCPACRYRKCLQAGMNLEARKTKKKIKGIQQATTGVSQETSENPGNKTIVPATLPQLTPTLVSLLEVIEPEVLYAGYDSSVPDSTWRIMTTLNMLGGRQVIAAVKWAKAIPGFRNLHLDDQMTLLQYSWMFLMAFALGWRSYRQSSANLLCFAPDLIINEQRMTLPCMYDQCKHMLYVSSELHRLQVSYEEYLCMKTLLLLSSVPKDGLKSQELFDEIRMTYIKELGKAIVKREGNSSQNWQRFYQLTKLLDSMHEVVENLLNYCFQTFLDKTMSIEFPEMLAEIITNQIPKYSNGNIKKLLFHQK
# Chain of Guanine nucleotide-binding protein G(i) subunit alpha-1 (Homo sapiens) (P63096 whole entry, looked up): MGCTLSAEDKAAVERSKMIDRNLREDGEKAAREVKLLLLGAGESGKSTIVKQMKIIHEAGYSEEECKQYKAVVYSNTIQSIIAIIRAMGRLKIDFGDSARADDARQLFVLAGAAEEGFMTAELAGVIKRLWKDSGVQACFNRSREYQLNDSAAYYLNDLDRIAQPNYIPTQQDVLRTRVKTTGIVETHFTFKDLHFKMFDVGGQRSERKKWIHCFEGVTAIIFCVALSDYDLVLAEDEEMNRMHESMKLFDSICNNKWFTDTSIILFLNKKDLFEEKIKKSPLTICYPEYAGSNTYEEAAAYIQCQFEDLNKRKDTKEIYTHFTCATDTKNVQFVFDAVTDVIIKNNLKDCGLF
# Chain of Alpha-galactosidase A (Homo sapiens) (P06280 whole entry, looked up): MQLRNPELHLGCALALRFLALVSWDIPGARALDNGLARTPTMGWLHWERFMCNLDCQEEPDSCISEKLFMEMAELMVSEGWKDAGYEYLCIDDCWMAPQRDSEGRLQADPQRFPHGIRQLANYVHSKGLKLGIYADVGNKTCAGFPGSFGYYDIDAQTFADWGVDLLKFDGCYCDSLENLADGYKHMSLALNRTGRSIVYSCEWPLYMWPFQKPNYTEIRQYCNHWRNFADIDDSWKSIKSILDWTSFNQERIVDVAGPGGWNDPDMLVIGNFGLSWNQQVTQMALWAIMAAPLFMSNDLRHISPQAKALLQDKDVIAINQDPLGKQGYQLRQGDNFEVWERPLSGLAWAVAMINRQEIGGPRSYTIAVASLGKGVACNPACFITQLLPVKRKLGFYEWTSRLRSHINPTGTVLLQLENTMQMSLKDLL
# Chain of Pyruvate kinase PKM (Homo sapiens) (P14618 whole entry, looked up): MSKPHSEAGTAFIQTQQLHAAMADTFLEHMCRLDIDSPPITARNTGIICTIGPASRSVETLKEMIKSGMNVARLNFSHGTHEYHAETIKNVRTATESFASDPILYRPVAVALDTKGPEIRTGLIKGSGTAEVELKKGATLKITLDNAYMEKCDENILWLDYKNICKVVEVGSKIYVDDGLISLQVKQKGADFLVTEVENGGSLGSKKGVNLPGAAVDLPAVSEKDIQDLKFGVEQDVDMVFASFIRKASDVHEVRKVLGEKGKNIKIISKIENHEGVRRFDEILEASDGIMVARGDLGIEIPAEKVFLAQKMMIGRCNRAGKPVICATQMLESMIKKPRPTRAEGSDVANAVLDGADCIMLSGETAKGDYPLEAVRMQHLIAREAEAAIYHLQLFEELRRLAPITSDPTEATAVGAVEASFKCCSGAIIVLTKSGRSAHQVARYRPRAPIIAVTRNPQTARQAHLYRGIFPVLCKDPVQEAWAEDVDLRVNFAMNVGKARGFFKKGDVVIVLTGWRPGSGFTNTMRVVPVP
smiles,measurement,setting,value
COC(=O)[C@H]1[C@@H]2C[C@H]3c4[nH]c5ccccc5c4CCN3C[C@@H]2CC[C@@H]1O,Potency,[1],inactive
same,Potency,[2],inactive
same,Potency,[3],inactive
same,Potency,[4],inactive
same,Potency,[5],inactive
same,Potency,[6],inactive
OC[C@H]1NC[C@H](O)[C@@H](O)[C@H]1O,Potency,[7],inactive
same,Potency,[8],> 46 µM (inactive)
same,Potency,[9],> 46 µM (inactive)
same,Potency,[1],inactive
same,Potency,[2],inactive
same,"activity change, negative = inhibition",[10],-0.744% (inactive)
same,max response,[10]; [25],30%
same,max response,[10]; [26],27.8%
same,Potency,[3],inactive
same,Potency,[4],inactive
same,Potency,[5],inactive
same,outcome,[11],inactive
Cc1nc(N=Nc2cc(S(=O)(=O)O)ccc2S(=O)(=O)O)c(COP(=O)(O)O)c(C=O)c1O,Potency,[7],inactive
same,Potency,[8],> 46 µM (inactive)
same,Potency,[9],> 46 µM (inactive)
same,Potency,[1],inactive
same,"activity change, negative = inhibition",[10],-1.5% (inactive)
same,max response,[10]; [25],-2.46%
same,max response,[10]; [26],-2.68%
same,Potency,[12],1 µM (active)
same,Potency,[4],inactive
same,Potency,[5],inactive
O=C1c2ccccc2CCC1CNCCc1ccc(O)cc1 (stereo not drawn),Potency,[13],28.2 µM (active)
same,Potency,[5],inactive
same,Potency,[6],inactive
c1ccc(N2CCN(Cc3nc4ccccc4[nH]3)CC2)nc1,Potency,[14],inactive
same,Potency,[5],inactive
same,Potency,[6],inactive
OC(CN1CCNCC1)Cn1c2ccc(Br)cc2c2cc(Br)ccc21 (stereo not drawn),Potency,[14],inactive
same,Potency,[5],inactive
same,Potency,[6],inactive
CO[C@]1(C2=NCCN2)COc2ccccc2O1,"activity change, negative = inhibition",[15],-14% (inactive)
same,Potency,[7],inactive
same,"activity change, negative = inhibition",[16],-11% (inactive)
same,"activity, negative = inhibition",[17],13.6% (inactive)
same,Potency,[8],> 46 µM (inactive)
same,Potency,[9],> 46 µM (inactive)
same,Potency,[1],inactive
same,Potency,[2],inactive
same,outcome,[18],inactive
same,Potency,[19],inactive
same,Potency,[20],inactive
same,outcome,[21],inactive
same,outcome,[22],inactive
same,outcome,[23],inactive
same,"activity change, negative = inhibition",[10],1.12% (inactive)
same,max response,[10]; [25],8.44%
same,max response,[10]; [26],10.7%
same,Potency,[4],inactive
same,Potency,[5],inactive
COc1ccc(NC(=O)c2ccc(-c3ccc(-c4noc(C)n4)cc3C)cc2)cc1OCCN(C)C,Potency,[8],> 46 µM (inactive)
same,Potency,[9],> 46 µM (inactive)
same,Potency,[1],inactive
same,Potency,[14],inactive
same,Potency,[4],inactive
same,Potency,[5],inactive
same,Potency,[6],inactive
N[C@@H]1CCN(O)C1=O,"activity change, negative = inhibition",[15],18.2% (inactive)
same,"activity change, negative = inhibition",[16],0.992% (inactive)
same,"activity, negative = inhibition",[17],21.4% (inactive)
same,Potency,[8],> 46 µM (inactive)
same,Potency,[9],> 46 µM (inactive)
same,Potency,[1],inactive
same,outcome,[18],inactive
same,Potency,[20],inactive
same,outcome,[21],inactive
same,outcome,[22],inactive
same,outcome,[23],inactive
same,"activity change, negative = inhibition",[10],4.58% (inactive)
same,max response,[10]; [25],18.8%
same,max response,[10]; [26],25.6%
same,Potency,[3],inactive
same,Potency,[4],inactive
same,Potency,[5],inactive
CN1c2cc3c(cc2N=C(c2ccc(C(=O)O)cc2)c2ccccc21)C(C)(C)CCC3(C)C,Potency,[24],inactive
same,Potency,[5],inactive
same,Potency,[6],inactive
